Test results published in PubChem BioAssay (EPA / NIEHS).
Records with an inconclusive call do not appear. Active and inactive are the calls of the source. Rule for the calls, unless noted: active = hit-call score of the fitted dose curve at least 0.9, where 1 is the maximum; inconclusive = response in the unintended direction; inactive = score below 0.9.

Key:
[1] = molecular target: Hepatocyte nuclear factor 3-beta (Homo sapiens) (UniProt Q9Y261); test: ATG_FoxA2_CIS: Attagene CIS-FACTORIAL HepG2 Assay for human Forkhead box A2 (FOXA2) (AID 2282942; active = hit-call score of the fitted dose curve at least 0.9, where 1 is the maximum; inactive = score below 0.9); conditions: HepG2 cis-reporter transcription factor activity, 24 h; actives raise or lower the signal
Chain of Hepatocyte nuclear factor 3-beta (Homo sapiens) (Q9Y261 whole entry, looked up): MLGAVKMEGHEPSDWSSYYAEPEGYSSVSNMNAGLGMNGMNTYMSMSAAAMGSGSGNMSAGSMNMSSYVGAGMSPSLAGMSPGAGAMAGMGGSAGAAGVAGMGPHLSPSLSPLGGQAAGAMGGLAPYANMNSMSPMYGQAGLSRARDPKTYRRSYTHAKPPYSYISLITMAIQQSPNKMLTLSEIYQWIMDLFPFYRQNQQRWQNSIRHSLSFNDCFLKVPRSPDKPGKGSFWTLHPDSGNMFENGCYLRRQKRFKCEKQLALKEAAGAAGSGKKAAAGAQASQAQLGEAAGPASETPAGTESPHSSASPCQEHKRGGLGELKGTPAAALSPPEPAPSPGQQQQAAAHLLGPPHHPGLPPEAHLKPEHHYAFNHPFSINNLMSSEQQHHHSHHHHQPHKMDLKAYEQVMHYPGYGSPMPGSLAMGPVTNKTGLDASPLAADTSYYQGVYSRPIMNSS
Method in brief: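 Endogenous transcription factor activity is captured via cis-element-driven reporter transcripts in transfected HepG2. Total RNA taken at 24 h post-dosing; labelled RT-PCR products resolved by capillary electrophoresis. Gain or loss fitted versus DMSO.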

[2] = ATG_RORE_CIS: Attagene CIS-FACTORIAL HepG2 Assay for human RAR-related Orphan Receptor Element (RORE) (AID 2282959; active = hit-call score of the fitted dose curve at least 0.9, where 1 is the maximum; inactive = score below 0.9); conditions: HepG2 Attagene cis-factorial RORE reporter, mRNA; actives raise or lower the signal
Method in brief: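 RORE reporter transcripts reflecting endogenous factor activity were read after 24 h compound exposure of transfected HepG2 cells, using reverse transcription, PCR, fluorescent labelling and capillary electrophoresis sizing. Gain or loss fitted against DMSO.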

[3] = ATG_M_32_TRANS: Attagene TRANS-FACTORIAL HepG2 Assay for M32 Transcription Factor (Internal Marker) (AID 2282984); conditions: HepG2 Attagene TRANS M32 internal marker reporter;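 note: transcript level of a background control reporter unit measured by RT-PCR and capillary electrophoresis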
Method in brief: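 After 24 h dosing of transfected HepG2 cells, total RNA was reverse-transcribed, reporter sequences PCR-amplified, 6-FAM labelled by primer extension and HpaI-digested before capillary electrophoresis. Signal increase over DMSO was fitted.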

[4] = molecular target: Nuclear respiratory factor 1 (Homo sapiens) (UniProt Q16656); test: ATG_NRF1_CIS: Attagene CIS-FACTORIAL HepG2 Assay for human Nuclear Respiratory Factor 1 (NRF1) Orphan Gene (AID 2282987; active = hit-call score of the fitted dose curve at least 0.9, where 1 is the maximum; inactive = score below 0.9); conditions: HepG2 NRF1 cis-element reporter, Attagene multiplex; actives raise or lower the signal
Chain of Nuclear respiratory factor 1 (Homo sapiens) (Q16656 whole entry, looked up): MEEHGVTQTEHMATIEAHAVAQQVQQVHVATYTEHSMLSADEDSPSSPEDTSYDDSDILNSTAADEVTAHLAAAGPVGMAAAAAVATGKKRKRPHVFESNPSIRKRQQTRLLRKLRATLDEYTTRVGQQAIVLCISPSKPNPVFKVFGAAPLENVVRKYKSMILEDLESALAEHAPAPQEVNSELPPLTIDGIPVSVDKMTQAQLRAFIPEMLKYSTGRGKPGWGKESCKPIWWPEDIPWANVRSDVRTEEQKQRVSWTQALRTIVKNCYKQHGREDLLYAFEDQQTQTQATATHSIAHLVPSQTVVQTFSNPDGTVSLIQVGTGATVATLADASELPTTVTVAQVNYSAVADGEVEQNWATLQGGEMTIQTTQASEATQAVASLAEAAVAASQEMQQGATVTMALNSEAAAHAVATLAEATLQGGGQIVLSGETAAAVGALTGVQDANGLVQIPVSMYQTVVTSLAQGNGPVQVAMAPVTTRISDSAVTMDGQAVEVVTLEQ
Method in brief: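 Endogenous NRF1-driven reporter transcription in transfected HepG2 cells after 24 h treatment. Readout: RT-PCR products, 6-FAM labelled and resolved by capillary electrophoresis; changes fitted both directions relative to DMSO.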

[5] = molecular target: Retinoic acid receptor RXR-alpha (Homo sapiens) (UniProt P19793); test: ATG_RXRa_TRANS: Attagene TRANS-FACTORIAL HepG2 Assay for human Retinoid X Receptor alpha (RXRa) (AID 2283012)
Chain of Retinoic acid receptor RXR-alpha (Homo sapiens) (P19793 whole entry, looked up, the tested form may be a part): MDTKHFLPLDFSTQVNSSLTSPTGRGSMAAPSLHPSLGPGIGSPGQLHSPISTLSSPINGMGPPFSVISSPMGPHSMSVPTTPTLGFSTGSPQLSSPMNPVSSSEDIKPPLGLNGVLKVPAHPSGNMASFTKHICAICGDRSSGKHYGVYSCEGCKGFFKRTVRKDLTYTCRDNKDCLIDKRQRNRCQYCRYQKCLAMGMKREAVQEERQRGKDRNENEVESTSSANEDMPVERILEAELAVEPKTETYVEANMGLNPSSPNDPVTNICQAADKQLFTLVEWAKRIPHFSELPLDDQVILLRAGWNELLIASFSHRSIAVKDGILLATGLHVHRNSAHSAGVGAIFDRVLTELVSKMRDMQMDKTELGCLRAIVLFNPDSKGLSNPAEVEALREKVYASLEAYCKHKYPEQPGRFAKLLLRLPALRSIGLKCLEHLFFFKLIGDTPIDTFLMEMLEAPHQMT
Method in brief: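 TRANS format reporting activity of exogenous RXRa-Gal4 chimera in transiently transfected HepG2, 24 h exposure. Reporter transcripts quantified by RT-PCR with capillary electrophoresis, with gain of signal scored relative to DMSO.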

[6] = molecular target: human Retinoid X Receptor beta (RXRb), RXRB (gene 6257) (UniProt P28702); test: ATG_RXRb_TRANS: Attagene TRANS-FACTORIAL HepG2 Assay for human Retinoid X Receptor beta (RXRb) (AID 2283013)
Chain of human Retinoid X Receptor beta (RXRb), RXRB (gene 6257) (P28702 whole entry, looked up, the tested form may be a part): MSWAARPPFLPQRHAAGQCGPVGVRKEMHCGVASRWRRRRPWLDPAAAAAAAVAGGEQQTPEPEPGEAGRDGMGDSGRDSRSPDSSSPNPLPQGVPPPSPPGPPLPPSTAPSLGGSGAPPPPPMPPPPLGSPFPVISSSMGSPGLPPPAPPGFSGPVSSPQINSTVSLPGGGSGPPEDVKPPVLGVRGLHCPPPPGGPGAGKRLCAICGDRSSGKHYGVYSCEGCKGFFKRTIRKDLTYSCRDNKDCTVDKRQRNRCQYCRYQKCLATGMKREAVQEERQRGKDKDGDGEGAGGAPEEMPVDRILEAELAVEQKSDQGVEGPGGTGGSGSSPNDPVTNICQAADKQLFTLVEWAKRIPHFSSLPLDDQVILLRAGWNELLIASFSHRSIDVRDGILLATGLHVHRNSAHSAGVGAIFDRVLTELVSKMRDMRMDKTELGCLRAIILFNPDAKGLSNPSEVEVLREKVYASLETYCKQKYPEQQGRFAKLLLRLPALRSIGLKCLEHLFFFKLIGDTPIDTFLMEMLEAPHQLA
Method in brief: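 Readout is reporter transcript induction after 24 h dosing. It is measured by RT-PCR of total RNA followed by fluorescent capillary electrophoresis. HepG2 liver cells carry transfected multiple reporter units driven by an exogenous RXRb-Gal4 fusion; activity is relative to DMSO.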

[7] = molecular target: human Thyroid Receptor alpha (THRa1), THRA (gene 7067) (UniProt P10827); test: ATG_THRa1_TRANS: Attagene TRANS-FACTORIAL HepG2 Assay for human Thyroid Receptor alpha (THRa1) (AID 2283014)
Chain of human Thyroid Receptor alpha (THRa1), THRA (gene 7067) (P10827 whole entry, looked up, the tested form may be a part): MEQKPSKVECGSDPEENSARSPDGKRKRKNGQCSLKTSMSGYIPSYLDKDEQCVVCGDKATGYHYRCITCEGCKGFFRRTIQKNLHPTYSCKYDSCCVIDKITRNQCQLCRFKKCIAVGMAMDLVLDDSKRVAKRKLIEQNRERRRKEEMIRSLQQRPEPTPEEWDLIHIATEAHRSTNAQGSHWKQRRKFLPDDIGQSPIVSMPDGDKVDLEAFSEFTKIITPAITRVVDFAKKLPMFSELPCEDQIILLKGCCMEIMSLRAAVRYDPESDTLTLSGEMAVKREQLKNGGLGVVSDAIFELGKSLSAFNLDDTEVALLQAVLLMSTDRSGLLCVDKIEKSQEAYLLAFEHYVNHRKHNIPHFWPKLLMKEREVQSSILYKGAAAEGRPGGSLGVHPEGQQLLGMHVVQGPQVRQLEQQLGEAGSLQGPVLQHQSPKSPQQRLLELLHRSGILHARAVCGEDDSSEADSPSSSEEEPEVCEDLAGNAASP
Method in brief: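 Transient HepG2 transfection, NR-Gal4 chimera driving GAL4-UAS reporters; 24 h compound exposure; total RNA, oligo(dT) RT, PCR, fluorescent primer extension, capillary electrophoresis. Upward direction vs DMSO control.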

[8] = TOX21_p53_BLA_p2_viability: Viability Assessment in the Tox21 HCT-116 p53 Agonism Beta-lactamase Assay, Phase 2 (AID 2283591);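 note: actives lower the ATP signal meaning cytotoxicity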
Method in brief: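 HCT-116 p53-bla cells (4000/well) rested 5 h at 37C, then received compounds in DMSO (217-fold dilution) for 16 h at 37C, 5% CO2. After the CCF4 read, CellTiter-Glo was added; ATP luminescence was read after 30 min at room temperature.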

[9] = molecular target: Cellular tumor antigen p53 (Homo sapiens) (UniProt P04637); test: TOX21_p53_BLA_p2_ratio: Tox21 HCT-116 p53 Agonism Beta-lactamase Assay, Ratio, Phase 2 (AID 2283592)
Chain of Cellular tumor antigen p53 (Homo sapiens) (P04637 whole entry, looked up): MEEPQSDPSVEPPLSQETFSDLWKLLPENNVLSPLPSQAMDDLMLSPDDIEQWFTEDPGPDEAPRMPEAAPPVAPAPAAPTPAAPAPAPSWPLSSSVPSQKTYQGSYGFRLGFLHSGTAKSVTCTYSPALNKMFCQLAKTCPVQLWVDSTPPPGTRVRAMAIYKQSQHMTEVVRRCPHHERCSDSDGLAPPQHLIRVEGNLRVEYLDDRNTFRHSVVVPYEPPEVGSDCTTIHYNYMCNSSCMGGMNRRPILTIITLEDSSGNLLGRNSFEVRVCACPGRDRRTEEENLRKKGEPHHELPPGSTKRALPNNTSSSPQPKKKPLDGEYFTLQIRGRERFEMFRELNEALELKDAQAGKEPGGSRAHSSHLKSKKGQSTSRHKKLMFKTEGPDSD
Method in brief: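 Readout: blue/green (460/530 nm) FRET emission ratio after 2 h CCF4-AM loading at room temperature, excitation 405 nm. HCT116 p53 bla cells, 16 h compound exposure at 37C, 5% CO2; agonist direction fitted against DMSO baseline.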

[10] = molecular target: Cellular tumor antigen p53 (Homo sapiens) (UniProt P04637); test: TOX21_p53_BLA_p3_ratio: Tox21 HCT-116 p53 Agonism Beta-lactamase Assay, Ratio, Phase 3 (AID 2283596)
Method in brief: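 Cells were seeded at 4000/well, rested 5 h at 37C, then dosed with DMSO compound solutions (217-fold dilution) for 16 h. CCF4-AM substrate was loaded for 2 h at room temperature, and the 460/530 nm emission ratio was fitted for gain of signal versus DMSO.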

[11] = TOX21_p53_BLA_p4_viability: Viability Assessment in the Tox21 HCT-116 p53 Agonism Beta-lactamase Assay, Phase 4 (AID 2283597);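 note: hits lower the luminescence signal meaning cytotoxicity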
Method in brief: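 ATP content by CellTiter-Glo luminescence, 30 min RT, read after the beta-lactamase ratio step. Cells: HCT116, 4000/well, compound added after 5 h, exposure 16 h at 37C. Signal loss = reduced viability.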

[12] = molecular target: Cellular tumor antigen p53 (Homo sapiens) (UniProt P04637); test: TOX21_p53_BLA_p5_ratio: Tox21 HCT-116 p53 Agonism Beta-lactamase Assay, Ratio, Phase 5 (AID 2283599)
Method in brief: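 HCT-116 cells carrying a p53-inducible beta-lactamase reporter were seeded at 4000 cells/well and dosed after 5 h with compound in DMSO (217-fold dilution). After 16 h at 37C, CCF4-AM substrate was added for 2 h, and the 460/530 nm emission ratio was scored as gain-of-signal versus DMSO.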

[13] = TOX21_p53_BLA_p5_viability: Viability Assessment in the Tox21 HCT-116 p53 Agonism Beta-lactamase Assay, Phase 5 (AID 2283600)
Method in brief: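 ATP luminescence (CellTiter-Glo, 30 min, RT) served as the viability read-out, with loss of signal indicating cytotoxicity. Compounds in DMSO were pinned at a 217-fold dilution onto 4000 cells/well and incubated 16 h, 37C.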

[14] = molecular target: Cellular tumor antigen p53 (Homo sapiens) (UniProt P04637); test: TOX21_p53_BLA_p4_ratio: Tox21 HCT-116 p53 Agonism Beta-lactamase Assay, Ratio, Phase 4 (AID 2283601)
Method in brief: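 HCT116 cells carrying an inducible beta-lactamase reporter were plated at 4000 cells/well, rested 5 h, then exposed to compounds in DMSO (217-fold dilution) for 16 h at 37C. CCF4-AM substrate was loaded 2 h at room temperature; 460/530 nm emission ratio scored gain-of-signal versus DMSO.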

[15] = ATG_TGFb_CIS: Attagene CIS-FACTORIAL HepG2 Assay for human Transforming Growth Factor (TGF) (AID 2282967; active = hit-call score of the fitted dose curve at least 0.9, where 1 is the maximum; inactive = score below 0.9); conditions: HepG2 Attagene CIS TGFb reporter, mRNA transcription; actives raise or lower the signal
Method in brief: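 Liver HepG2 line, cis-factorial reporter panel, 24 h dosing. Quantitation: RT-PCR products labeled with 6-FAM, cut with HpaI, resolved by capillary electrophoresis; DMSO-referenced bidirectional analysis.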

[16] = ATG_GAL4_TRANS: Attagene TRANS-FACTORIAL HepG2 Assay for GAL4 (Internal Marker) (AID 2282976); conditions: HepG2 Attagene TRANS GAL4 internal marker reporter
Method in brief: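 RT-PCR/capillary electrophoresis readout of reporter mRNA. HepG2, transient MRTU transfection (GAL4-UAS reporters), 24 h compound exposure. Background-control endpoint, positive direction vs DMSO baseline.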

[17] = molecular target: Hepatocyte nuclear factor 4-alpha (Homo sapiens) (UniProt P41235); test: ATG_HNF4a_TRANS: Attagene TRANS-FACTORIAL HepG2 Assay for human Hepatocyte Nuclear Factor 4 alpha (HNF4a) (AID 2282982); conditions: HepG2 HNF4a transactivation reporter, mRNA readout
Chain of Hepatocyte nuclear factor 4-alpha (Homo sapiens) (P41235 whole entry, looked up, the tested form may be a part): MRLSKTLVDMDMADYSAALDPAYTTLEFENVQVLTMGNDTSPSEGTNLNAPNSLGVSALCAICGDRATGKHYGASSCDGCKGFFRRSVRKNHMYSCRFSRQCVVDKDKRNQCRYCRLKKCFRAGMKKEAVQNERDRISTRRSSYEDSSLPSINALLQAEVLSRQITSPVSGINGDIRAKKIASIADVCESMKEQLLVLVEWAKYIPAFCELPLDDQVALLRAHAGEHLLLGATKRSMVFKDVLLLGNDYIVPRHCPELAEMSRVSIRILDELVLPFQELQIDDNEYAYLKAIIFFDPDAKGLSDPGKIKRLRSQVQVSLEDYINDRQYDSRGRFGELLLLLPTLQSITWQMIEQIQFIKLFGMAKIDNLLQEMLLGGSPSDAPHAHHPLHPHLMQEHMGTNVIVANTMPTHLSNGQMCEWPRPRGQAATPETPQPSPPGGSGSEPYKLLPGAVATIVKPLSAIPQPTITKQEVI
Method in brief: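 In this trans-factorial format, a chimeric HNF4a-GAL4 fusion drives a GAL4-UAS reporter in transfected HepG2 liver cells. After 24 h treatment, reporter mRNA induction is measured by RT-PCR with capillary electrophoresis, relative to DMSO.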

[18] = molecular target: Nuclear receptor subfamily 4 group A member 2 (Homo sapiens) (UniProt P43354); test: ATG_NURR1_TRANS: Attagene TRANS-FACTORIAL HepG2 Assay for human Nuclear Receptor Related Protein 1 (NURR1) (AID 2282985); conditions: HepG2 Attagene TRANS reporter, mRNA readout
Chain of Nuclear receptor subfamily 4 group A member 2 (Homo sapiens) (P43354 whole entry, looked up, the tested form may be a part): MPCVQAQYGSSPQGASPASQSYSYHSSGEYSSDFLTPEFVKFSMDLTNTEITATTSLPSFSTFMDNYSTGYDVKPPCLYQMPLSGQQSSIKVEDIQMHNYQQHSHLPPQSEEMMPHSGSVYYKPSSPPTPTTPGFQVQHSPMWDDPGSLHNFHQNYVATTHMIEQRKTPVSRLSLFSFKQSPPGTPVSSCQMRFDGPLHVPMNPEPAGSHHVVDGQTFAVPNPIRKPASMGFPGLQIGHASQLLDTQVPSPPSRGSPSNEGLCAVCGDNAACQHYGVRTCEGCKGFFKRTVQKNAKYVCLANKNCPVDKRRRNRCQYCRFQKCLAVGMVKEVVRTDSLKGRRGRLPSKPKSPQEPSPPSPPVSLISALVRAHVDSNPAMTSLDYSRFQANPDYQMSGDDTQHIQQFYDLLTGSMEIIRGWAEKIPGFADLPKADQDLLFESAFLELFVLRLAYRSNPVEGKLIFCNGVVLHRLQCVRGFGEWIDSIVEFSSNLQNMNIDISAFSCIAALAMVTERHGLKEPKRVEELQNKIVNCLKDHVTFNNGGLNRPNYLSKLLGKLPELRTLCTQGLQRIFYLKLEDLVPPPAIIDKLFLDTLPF
Method in brief: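 Chimeric NR-Gal4 fusion activity measured in HepG2 after 24 h treatment. Reporter transcripts detected by RT-PCR and capillary electrophoresis fluorescence; positive-direction curve fitting against DMSO.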

[19] = molecular target: Hepatocyte nuclear factor 6 (Homo sapiens) (UniProt Q9UBC0); test: ATG_HNF6_CIS: Attagene CIS-FACTORIAL HepG2 Assay for human Hepatocyte Nuclear Factor 6 (HNF6) (AID 2282952; active = hit-call score of the fitted dose curve at least 0.9, where 1 is the maximum; inactive = score below 0.9); conditions: HepG2 Attagene cis-factorial HNF6 reporter transcription; actives raise or lower the signal
Chain of Hepatocyte nuclear factor 6 (Homo sapiens) (Q9UBC0 whole entry, looked up, the tested form may be a part): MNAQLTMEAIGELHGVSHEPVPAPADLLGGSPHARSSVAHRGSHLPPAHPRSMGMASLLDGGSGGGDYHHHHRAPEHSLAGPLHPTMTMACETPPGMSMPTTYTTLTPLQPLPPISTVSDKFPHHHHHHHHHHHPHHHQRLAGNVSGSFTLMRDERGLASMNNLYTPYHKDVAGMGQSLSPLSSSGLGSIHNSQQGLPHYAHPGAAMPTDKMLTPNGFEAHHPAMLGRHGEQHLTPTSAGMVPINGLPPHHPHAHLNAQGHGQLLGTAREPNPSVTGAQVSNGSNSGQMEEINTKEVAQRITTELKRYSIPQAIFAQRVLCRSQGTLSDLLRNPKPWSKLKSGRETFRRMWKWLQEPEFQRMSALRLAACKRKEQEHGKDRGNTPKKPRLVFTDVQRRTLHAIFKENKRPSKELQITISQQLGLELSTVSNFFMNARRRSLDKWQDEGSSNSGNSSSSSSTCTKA
Method in brief: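 Readout: fluorescent reporter-transcript fragments resolved by capillary electrophoresis after RT-PCR, reflecting endogenous factor activity in transfected HepG2. Exposure 24 h. Gain or loss of signal fitted bidirectionally against DMSO.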

[20] = ATG_NF_kB_CIS: Attagene CIS-FACTORIAL HepG2 Assay for human Nuclear Factor Kappa B (NF-kB) (AID 2282991; active = hit-call score of the fitted dose curve at least 0.9, where 1 is the maximum; inactive = score below 0.9); conditions: HepG2 Attagene cis-factorial NF-kB reporter mRNA; actives raise or lower the signal
Method in brief: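 Readout is reporter transcript level, gain or loss versus DMSO, measured 24 h post-dose via RT-PCR, fluorescent labelling and capillary electrophoresis. Human HepG2 liver cells carried transiently transfected CIS reporter constructs reflecting endogenous factors.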

Measured: AC50

Sc1nc2ccccc2s1
active: [2] 19.3 µM | [8] 0.000211 µM | [11] 0.00175 µM | [13] 0.000128 µM
not listed: [15] | [16] | [17] | [18] | [19] | [20]
inactive: all other assays above

CC1(C)S[C@@H]2[C@H](NC(=O)[C@H](N)c3ccccc3)C(=O)N2[C@H]1C(=O)O
not listed: [3] | [5] | [6] | [9] | [19] | [20]
inactive: all other assays above

CCCCOC(=O)COc1ccc(Cl)cc1Cl
not listed: [1] | [4] | [5] | [7] | [14] | [16] | [18]
inactive: all other assays above

CCCCC(CC)COC(=O)CS (stereo not drawn)
not listed: [1] | [2] | [7] | [12] | [13] | [17]
inactive: all other assays above

C[C@H]1C[C@H]2[C@@H]3CCC4=CC(=O)C=C[C@]4(C)[C@@]3(F)[C@@H](O)C[C@]2(C)[C@@]1(O)C(=O)CO
not listed: [2] | [3] | [12] | [16] | [17] | [19]
inactive: all other assays above

O=C(OCc1ccccc1)c1ccccc1
inactive: [19] | [15] | [16] | [17] | [3] | [18] | [20] | [5] | [6] | [7]

CCCCCCCCCCC1CO1 (stereo not drawn)
not listed: [4] | [8] | [11] | [12] | [13] | [17] | [19]
inactive: all other assays above

COC(=O)c1ccccc1
active: [15] 0.5 µM
not listed: [4] | [6] | [13]
inactive: all other assays above

Cc1ccnc(N)c1
inactive: [1] | [2] | [16] | [3] | [20] | [5] | [6] | [7] | [8] | [11] | [12]

C/C=C(\C)C(=O)OCC/C=C\CC
not listed: [7] | [11] | [12] | [17] | [19]
inactive: all other assays above

COc1ccccc1OCC(O)CO (stereo not drawn)
not listed: [2] | [5] | [11] | [16] | [19]
inactive: all other assays above

C=C(C)C(=O)OCC1CCCO1 (stereo not drawn)
not listed: [9] | [10] | [11] | [15] | [16] | [18] | [20]
inactive: all other assays above

C1=CCC=C1
inactive: [19] | [2] | [15] | [16] | [17] | [3] | [4] | [5] | [6] | [7]

c1cc[c]([Bi]([c]2ccccc2)[c]2ccccc2)cc1
inactive: [1] | [19] | [16] | [17] | [20] | [5]
active: [15] 40.4 µM | [18] 37.9 µM | [6] 7.42 µM

CCO[Si](CCCN)(OCC)OCC
not listed: [2] | [3] | [6] | [7]
inactive: all other assays above

CC1=NN(c2cc(Cl)c(S(=O)(=O)O)cc2Cl)C(=O)C1N=Nc1ccc(S(=O)(=O)O)cc1 (stereo not drawn)
not listed: [3] | [4] | [5] | [9] | [17]
inactive: all other assays above
